Screening data deposited in PubChem BioAssay by National Center for Advancing Translational Sciences (NCATS).
HP1b chromo inh: HTS for Inhibitors of HP1-beta Chromodomain Interactions with Methylated Histone Tails; AID 540317, 2011; Potency, µM (series often up to 114 µM), for inactives: top-dose activity change, negative = inhibition, hits mostly inhibitors; AlphaScreen HP1-beta / biotin-H3K9me3 peptide binding; 390,000 tested, 0.56% active; Chromobox protein homolog 1 (Homo sapiens), P83916; note: nearly all actives have a fitted effect of over 70% in size
Target sequence (P83916 whole entry, looked up): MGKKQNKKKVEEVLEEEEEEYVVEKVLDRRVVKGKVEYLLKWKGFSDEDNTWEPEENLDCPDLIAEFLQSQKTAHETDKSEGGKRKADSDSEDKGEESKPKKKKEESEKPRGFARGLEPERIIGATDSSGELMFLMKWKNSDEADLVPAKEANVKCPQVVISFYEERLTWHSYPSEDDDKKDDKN
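AlphaScreen: HP1-beta (50 nM) preformed 30 min with biotin-H3(1-18)K9me3 peptide (50 nM) in PBS pH 7.4, 0.01% Tween-20. Compound added for 30 min at RT, then streptavidin donor/nickel chelate acceptor beads (10 ug/mL) for 30 min.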
TDP1 inh: qHTS Assay for Inhibitors of Tyrosyl-DNA Phosphodiesterase (TDP1); recombinant TDP1, AlphaScreen DNA substrate cleavage; 350,000 tested, 0.28% active; AID 485290, 2010; Potency, µM (top dose mostly 130 µM), without a hit: at the top dose activity change, negative = inhibition, most hits filed as inhibitors; note: % is set by controls: 0 for no effect and ±100 for the full control effect; nearly all actives have a fitted effect of over 40% in size
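Signal: AlphaScreen proximity between streptavidin donor and anti-FITC acceptor beads on intact substrate. Reaction: Tdp1 1 nM, substrate 15 nM final, 5 min RT after 15 min compound preincubation.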
G9a inh: qHTS Assay for Inhibitors of Histone Lysine Methyltransferase G9a | Histone-lysine N-methyltransferase EHMT2 (Homo sapiens), Q96KQ7 | G9a H3K9 monomethylation, AlphaScreen, 2 h | Potency, µM (titrated, usually from 102 µM), without a hit: at the highest dose activity, negative = inhibition, actives largely listed as inhibitors | 350,000 tested, 8.8% active; note: % is set by controls: 0 for no effect and ±100 for the full control effect; nearly all actives have a fitted effect of over 75% in size
Target sequence (Q96KQ7 913-1193 limits assumed): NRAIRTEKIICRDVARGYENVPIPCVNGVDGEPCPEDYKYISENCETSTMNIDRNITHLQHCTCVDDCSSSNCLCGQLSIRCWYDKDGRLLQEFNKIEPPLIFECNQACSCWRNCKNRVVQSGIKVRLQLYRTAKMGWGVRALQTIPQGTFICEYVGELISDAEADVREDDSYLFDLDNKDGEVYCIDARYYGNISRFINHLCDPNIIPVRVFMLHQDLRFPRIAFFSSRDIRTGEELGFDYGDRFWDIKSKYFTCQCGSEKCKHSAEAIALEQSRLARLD
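Compounds were preincubated with 20 nM G9a for 15 min, after which biotinylated H3K9 peptide (500 nM) and SAM (20 uM) started a 2 h room-temperature reaction. Monomethylated product was quantified by antibody-based AlphaScreen chemiluminescence.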
Sfp PPTase inh: qHTS Assay for Inhibitors of Bacillus subtilis Sfp phosphopantetheinyl transferase (PPTase); 310,000 tested, 3.5% active; 4'-phosphopantetheinyl transferase ffp (Bacillus subtilis), Q9F4F7; Biochemical Sfp PPTase activity, qHTS; Potency, µM, for inactives: largest response in the series, negative = inhibition, usual class: inhibitors;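 note: the enzyme is Sfp with the accession as filed and its product quenches rhodamine fluorescence; 0% = enzyme reaction without inhibitor and -100% = no enzyme wells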
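Reaction rates are the 30-min fluorescence difference (ex 525, em 598 nm) in wells containing 15 nM Sfp, 5 uM rhodamine-CoA and 12.5 uM BHQ-2-YbbR at pH 7.6 with 10 mM MgCl2.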
BAZ2B inh: qHTS Assay for Inhibitors of BAZ2B. Bromodomain adjacent to zinc finger domain protein 2B (Homo sapiens), Q9UIF8. AlphaScreen BAZ2B-H3K14Ac peptide displacement. Potency, µM (top dose mostly 114 µM), for the others: top-dose activity change, negative = inhibition, actives largely listed as inhibitors. 360,000 tested, 4.4% active; note: % is set by controls: 0 for no effect and ±100 for the full control effect; nearly all actives have a fitted effect of over 60% in size
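BAZ2B (50 nM) with biotin-H3(5-23)K14Ac peptide (50 nM) in PBS pH 7.4, 0.01% Tween-20, preformed 30 min, then compound 30 min at room temperature; top concentration 110uM. AlphaScreen streptavidin donor/nickel chelate acceptor beads (10 ug/mL final), 20 min dark, signal read.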
JMJD2A Tudor inh: qHTS Assay for Inhibitors of JMJD2A-Tudor Domain. AID 504339, 2011. 390,000 tested, 4.4% active. AlphaScreen JMJD2A-Tudor / H3K4me3 peptide binding. Lysine-specific demethylase 4A (Homo sapiens), O75164. Potency, µM (doses to about 114 µM), without a hit: at the highest dose activity change, negative = inhibition, actives largely listed as inhibitors; note: % is set by controls: 0 for no effect and ±100 for the full control effect; nearly all actives have a fitted effect of over 50% in size
* = called active by the depositor; ? = inconclusive; / = no result given; ! = a repeat was not active; [ ] = another dose, or the depositor's remark. Rows were chosen to be rich in hits. Some 12% of all compounds tested hit in one or more screens of this group. Calls come from the whole dose curve; as a rule, active = well fitted curve in the direction sought with a large enough effect; inconclusive = small, poorly fitted or top-dose-only effect, or another doubt; inactive = no such curve, though single readings can be large; an effect the other way counts as inactive or inconclusive. Potency is the fitted concentration of half-maximal effect.

SMILES	HP1b chromo inh	TDP1 inh	G9a inh	Sfp PPTase inh	BAZ2B inh	JMJD2A Tudor inh
CC(=O)NCCN=C(C)c1sc2ccccc2c1O	-5%	-6%	18µM*	-14%	-6%	-23%
CCN(CC)CCn1c2c(c(SCC(=O)Nc3ccc(C(C)C)cc3)nc1=O)CCCC2	16%	5%	-24%	/	-3%	-3%
CCOC(=O)CNc1ccc2c(c1)OCO2	-13%	6%	?	20µM*	?	-34%
Cn1c(SCC(=O)N2c3ccccc3Sc3ccccc32)nnc1-c1ccco1	38%	0%	?	-23%	-7%	-9%
CC(=O)c1c(C)[nH]c(C(=O)Nc2nccs2)c1C	-10%	4%	8%	-1%	?	22µM*
CC1CCN(C(=O)c2ccc3c(c2)N(Cc2ccccc2)C(=O)c2ccccc2S3(=O)=O)CC1	36%	6%	-3%[59 µM]	/	-37%	-20%
N=C1c2ccccc2CN1c1ccc(N2CCOCC2)c(S(=O)(=O)Nc2ccc(Cl)cc2)c1	/	3%	/	10µM*	?	/
CC(=O)Nc1ccc(NS(=O)(=O)c2cc(-c3n[nH]c(=O)c4ccccc34)ccc2C)cc1	3%	/	-26%	14%	79µM*	-17%
Cc1ccc2cccnc2c1N	-4%	2%	-3%	-9%	?	22µM*
COc1ccc(CN2C(=O)c3cccnc3C2=O)cc1S(=O)(=O)NC1CCCCC1	32%	3%	6%	7%	79µM*	21%
Nc1nc(NCCc2ccccc2)c2[nH]cnc2n1	66%	1%	/	/	/	-25%
CC(=Nc1ccc(O)cc1)c1sc2ccccc2c1O	0%	3%	10µM*	-16%	-35%	-10%
Cc1ccc2c(CN3CCCCC3CCO)cc(=O)oc2c1 (stereo not given)	32%	/	25µM*	11%	3%	0%
COc1ccc(/C(C)=N/OCC(=O)Nc2nc3ccccc3s2)cc1OC	-11%	6%	50µM*	?	?	-35%
CCOC(=O)C1CCN(Cc2ccc(F)cc2)CC1	?	3%[56.1 µM]	?	-25%	-34%	4µM*
CCN(c1ccccc1)S(=O)(=O)c1ccc(Oc2ccc(-n3ccnc3)cc2)nc1	-6%	-9%	23%[59 µM]	-8%	?	89µM*
COCc1nnc(NC(=O)C2CC(=O)N(C3CCCC3)C2)s1 (stereo not given)	-10%	-2%	28µM*	?	-1%	-6%
O=[N+]([O-])c1ccc(N/N=C/c2c[nH]c3ccccc23)cc1	?	6%	28%[0.501 µM]	7%	?	?
CC(C)(C)C1CCc2nc(NC(=O)Cc3ccccc3)sc2C1 (stereo not given)	34%	-3%	-9%[59 µM]	/	7%	-1%
O=C(NCC1CCCO1)C(c1ccc(F)cc1)N(CC1CCCO1)C(=O)c1ccc(-c2ccccc2)[nH]1 (stereo not given)	20%	2%	/	-15%	40µM*	-26%
O=C(CCc1ccc(S(=O)(=O)N2CCOCC2)cc1)Nc1c(F)cccc1F	41%	0%	/	/	/	-9%
C=C(CN(C)C)C(=O)c1cc(OC)c(OC)cc1OC	?	/	/	/	/	79µM*
Cc1ccc(Cl)cc1NC(=O)Nc1cccs1	25%	-3%	?	50µM*	-8%	-17%
COc1cc(/C=C2\C(=O)N(CCC#N)N=C2C)ccc1OCC(=O)Nc1ccccc1	30%	10%	22%[59 µM]	7%	2%	-6%
O=C(Nc1ccc(S(=O)(=O)N2CCCC2)cc1)c1cccc(OC(F)F)c1	19%	/	35µM*	/	7%	-18%
SMILES	HP1b chromo inh	TDP1 inh	G9a inh	Sfp PPTase inh	BAZ2B inh	JMJD2A Tudor inh
CCN1C[C@@H]2[C@@H]3C(=O)N(Cc4ccccc4)C(=O)[C@@H]3[C@](CC)(C1=O)N2C(=O)c1ccc(C(C)(C)C)cc1	34%	/	/	/	/	-17%
Cc1cc(C)n2nc(CCc3nc4nc(C)cc(C)n4n3)nc2n1	/	2%	-5%	9%	-5%	/
CCN(CCCNC(=O)c1c(C)cc(=O)oc1C)c1cccc(C)c1	3%	3%	13µM*	-22%	?	?
CCOC(=O)C1CCCN(C(=O)Cn2ncc3c4ccccc4n(Cc4ccc(F)cc4)c3c2=O)C1 (stereo not given)	37%	5%	-2%[59 µM]	/	-11%	-8%
CC(=O)NC(Cc1c[nH]c2ccccc12)C(=O)OCC(=O)Nc1ccc2c(c1)OCO2 (stereo not given)	10%	6%	-9%[59 µM]	-5%	3%	-20%
CCCCCCCCCCCCCCCC[N+](C)(C)CC	17%	2%	14µM*!	79µM*	6%	-8%
COc1ccc(/C=N/n2cncn2)cc1COc1ccc(NC(C)=O)cc1	-4%	9%	2%[12.7 µM]	-6%	7%	50µM*
O=C(O)c1ccccc1NS(=O)(=O)c1cccc2cccnc12	-4%	0%	?	-7%	-32%	20µM*
Cc1ccc(OCC(=O)c2c(N)n(C)c(=O)n(C)c2=O)c([N+](=O)[O-])n1	20µM*	3.2µM*	60%[12.7 µM]	/	25µM*	?
Cc1ccc(S(=O)(=O)N2CCN(CC(=O)N/N=C\c3ccc(O)c(O)c3)CC2)cc1	30%	5%	40µM*	?	-24%	-13%
COc1ccc2c(C)c(CCC(=O)NCCc3ccc(OC)c(OC)c3)c(=O)oc2c1	14%	2%	0%[59 µM]	/	-11%	-29%
COc1ccc(-c2ccc(CCC(=O)O)n2NC(=O)c2ccc(O)cc2)cc1	45%	3%	7%	21%	-14%	-17%
Clc1ccccc1-c1nnc2sc(-c3ccc4c(c3)OCO4)nn12	?	6%	1.8µM*	10µM*	3%	?
O=C(Nc1cc(Cl)ccc1-n1cncn1)c1cccs1	19%	5%	45µM*	/	7%	-13%
Cc1cc(C)c2c(=O)n(CC(=O)NCCCN3CCOCC3)sc2n1	3.2µM*	8%	1.3µM*	1.3µM*	?	1.1µM*
